Data on nine molecules can be found in the supplement of paper PMC4709259.

Structures can show the parent of a compound that is named as a salt. ± gives the standard deviation.

For this assay, the system named is Jurkat. Kind of assay: mean cell size (FSC-A) relative to DMSO control (fraction of control); higher = larger cells. As to conditions: 48 h. A digest of the protocol:
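Jurkat cells seeded at 600 cells/µl were incubated 1 h, then exposed for 48h to the Enzo Screen-Well FDA Approved Drug Library v2.0 at 25µM in 0.9% (v/v) final DMSO. Drugs that cut counts below 20% of controls were diluted 10-fold and retested, down to 25nM. Cell count and mean cell size (forward scatter area) were read on an Accuri C6 flow cytometer, relative to solvent-only controls. Plates held 6-12 controls; values are means of 3 biological replicates.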
For `NNCCc1ccccc1` [Phenelzine Sulfate] (concentration: 25 µM), the mean cell size worked out at 0.942 ± 0.015.

`COc1cc(C(=O)NCc2ccc(OCCN(C)C)cc2)cc(OC)c1OC` [Trimethobenzamide·HCl] (concentration: 25 µM) had a mean cell size of 0.9923 ± 0.0096.

`NS(=O)(=O)c1cc2c(cc1C(F)(F)F)NC(Cc1ccccc1)NS2(=O)=O` (centres undefined) [Bendroflumethiazide] (concentration: 25 µM) had a mean cell size of 0.957 ± 0.041.

In the case of `NC[C@H]1CC[C@H](C(=O)O)CC1` [Tranexamic Acid] (concentration: 25 µM), the mean cell size was 0.961 ± 0.051.

Molecule `NCC[C@H](O)C(=O)N[C@@H]1C[C@H](N)[C@@H](O[C@H]2O[C@H](CN)[C@@H](O)[C@H](O)[C@H]2O)[C@H](O)[C@H]1O[C@H]1O[C@H](CO)[C@@H](O)[C@H](N)[C@H]1O` [Amikacin Disulfate] (concentration: 25 µM) showed a mean cell size of 0.994 ± 0.028.

`Clc1ccccc1CN1CCc2sccc2C1` [Ticlopidine·HCl] (concentration: 25 µM) had a mean cell size of 0.922 ± 0.011.

The molecule `CC(C)(C)NC[C@H](O)COc1cccc2c1CCCC2=O` [Levobunolol·HCl] (concentration: 25 µM) came in with a mean cell size of 0.964 ± 0.056.

`CC1(C)S[C@@H]2[C@H](NC(=O)COc3ccccc3)C(=O)N2[C@H]1C(=O)O` [Penicillin V Potassium] (concentration: 25 µM) registered a mean cell size of 0.994 ± 0.015.

`OCCN(CCO)c1nc(N2CCCCC2)c2nc(N(CCO)CCO)nc(N3CCCCC3)c2n1` [Dipyridamole] (concentration: 25 µM) showed a mean cell size of 0.9538 ± 0.0084.
